This is a sample that favours compounds with a hit; in the whole collection about 5.7% have one here.
HEK293 tox: cytotoxicity counter-screen for GLP-1 receptor inverse agonists. HEK293 cAMP-luciferase reporter cells, luminescence, 24 h. Potency, µM (titrated, usually from 38.3 µM), for inactives: at the highest dose activity change, negative = inhibition, hits mostly inhibitors. 410,000 tested, 0.13% active;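 further: loss of luciferase light is scored as toxicity; potency means the concentration at half of the fitted maximal effect; on the % scale 0 is the no-effect control and ±100 the full control effect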
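1536-well qHTS counterscreen of the MLSMR; 200 cells/uL, 12 h pre-incubation, 23 nL cpd, 24 h at 37 deg C 5% CO2, luciferase detection reagent, 12 min RT, luminescence. Inhibition = undesired.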
ClpP mod: qHTS Assay for Activators of ClpP; purified B. subtilis ClpP, FRET peptide cleavage, 20 min; Potency, µM (series often up to 57.5 µM), for the others: at the top dose activity change, negative = active; 340,000 tested, 1.9% active; AID 651965, 2013; active means well fitted falling curve with a large enough effect; inconclusive means small, poorly fitted or top-dose-only effect; inactive means no such curve, though single readings can be large or run the other way; further: potency means the concentration at half of the fitted maximal effect; the source files actives as falling curves though it sought activators and does not explain the sign; nearly all actives have a fitted effect of over 65% in size
Target sequence (P80244 whole entry, looked up): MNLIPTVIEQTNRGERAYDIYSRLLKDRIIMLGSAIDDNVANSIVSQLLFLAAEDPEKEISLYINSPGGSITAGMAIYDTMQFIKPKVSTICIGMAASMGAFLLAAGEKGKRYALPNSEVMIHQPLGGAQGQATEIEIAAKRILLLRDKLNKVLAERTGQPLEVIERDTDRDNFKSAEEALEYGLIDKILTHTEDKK
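Purified B. subtilis ClpP, 10 microg/mL final in Tris/HCl pH8 with KCl, BSA, glycerol and Tween-20, cleaved an Abz/nitrotyrosine-quenched decapeptide. Fluorescence (ex 320, em 430) was read at 0 and 20 min at room temperature. Delta was normalized to 5.8 microM ADEP and DMSO/no-enzyme controls.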
GLP1R inv ag: inverse agonists of human GLP-1 receptor. P43220. HEK293 GLP-1R CRE-luciferase, luminescence, 24 h; GLP-1R form is constitutively active. Potency, µM (highest dose often 38.3 µM), without a hit: at the top dose activity change, negative = inhibition, usual class: inhibitors. 410,000 tested, 1.6% active; further: potency means the concentration at half of the fitted maximal effect; on the % scale 0 is the no-effect control and ±100 the full control effect; nearly all actives have a fitted effect of over 55% in size
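Seeding at 200 cells/uL, 12 h culture, 24 hr compound treatment, then luciferase reagent and a luminescence read; cells are HEK293 stably expressing a constitutively active GLP-1R plus cAMP-responsive luciferase.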
GLP1R ag: agonists of human GLP-1 receptor. P43220. HEK293 GLP-1R CRE-luciferase, luminescence, 4-6 h; cells express a hypersensitive GLP-1R form. Potency, µM (highest dose often 45.6 µM), for the others: top-dose activation, hits mostly activators. 380,000 tested, 0.007% active. AID 624172; further: potency means the concentration at half of the fitted maximal effect; % of control where 0% means no effect
DRD3 agonist: D3 dopamine receptor (human) agonism; P35462; D3R DiscoveRx beta-arrestin cells, luminescence, 90 min; max activation, %; 410,000 tested, 0.58% active; AID 652048; in the data active means max activation above about 30%; further: 0% is about no effect
Target sequence (P35462 whole entry, looked up): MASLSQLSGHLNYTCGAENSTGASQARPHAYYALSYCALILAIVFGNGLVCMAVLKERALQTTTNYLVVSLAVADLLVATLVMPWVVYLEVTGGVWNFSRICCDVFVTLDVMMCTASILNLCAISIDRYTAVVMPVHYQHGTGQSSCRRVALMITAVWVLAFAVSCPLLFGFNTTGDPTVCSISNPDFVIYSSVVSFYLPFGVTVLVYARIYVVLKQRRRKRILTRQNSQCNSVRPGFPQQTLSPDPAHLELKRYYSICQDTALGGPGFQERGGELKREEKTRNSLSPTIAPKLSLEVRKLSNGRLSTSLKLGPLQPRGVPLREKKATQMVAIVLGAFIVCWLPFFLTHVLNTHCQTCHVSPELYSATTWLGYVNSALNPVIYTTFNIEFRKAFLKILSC
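Agonist mode: compounds and dopamine controls were applied to plated cells for 90 min at 37 degrees C after an overnight attachment at 1500 cells/well. Luminescent read-out followed 30 - 60 minutes at room temperature with DiscoveRx detection reagent.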
D3 antag: blocks the human D3 dopamine receptor. P35462. D3R cells, DiscoveRx beta-arrestin luminescence, antagonist mode; active compounds read low. max response, negative = inhibition, %. 360,000 tested, 2.5% active; in the data active means max response below about -50%; inconclusive means no clear call, values can overlap the other calls; further: on the % scale 0 is the no-effect control and ±100 the full control effect
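Cells expressing the human receptor were seeded at 1500 cells/well, incubated overnight at 37 degrees C in 5% CO2, then exposed to library compounds with dopamine controls for 90 minutes at 37 degrees C before luminescent detection.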
Starred values were filed as active, the others as inactive. Unless noted, the call rests on the fitted dose curve; in most records, active means well fitted curve in the direction sought with a large enough effect; inconclusive means small, poorly fitted or top-dose-only effect, or another doubt; inactive means no such curve, though single readings can be large; an effect the other way counts as inactive or inconclusive.

For CN[C@@H]1[C@@H](O)[C@@H](O[C@@H]2[C@@H](O)[C@H](OC3OC(CN)=CCC3N)[C@@H](N)C[C@H]2N)OC[C@]1(C)O (stereo not given in full) the results were DRD3 agonist -7.
For CS(=O)(=O)NC1CCN(Cc2ccccc2)CC1 the results were HEK293 tox 8%, ClpP mod -2%, GLP1R inv ag 0%, GLP1R ag -6%, DRD3 agonist -9 and D3 antag inconclusive.
`C=Cc1ccccc1` gave GLP1R ag -1% and DRD3 agonist 10.
CCCCCCCCn1c(=O)c(C(=O)OC)c(N)c2ccccc21 was read as HEK293 tox -30%, ClpP mod -2%, GLP1R inv ag inconclusive, GLP1R ag 7%, DRD3 agonist 38* and D3 antag 31.
Screening COc1ccc(CNCCS(=O)(=O)NC2CCCCC2)cc1 returned HEK293 tox 14%, ClpP mod 1%, GLP1R inv ag 0%, GLP1R ag 6%, DRD3 agonist -44 and D3 antag -53*.
`CCCCSc1nnc2c(n1)OC(c1ccc(Br)s1)Nc1ccccc1-2` (stereo not given) gave HEK293 tox -5%, ClpP mod 0%, GLP1R inv ag 15% and DRD3 agonist -6.
For O=C(Nc1ccc(F)cc1)N1CCN(C/C=C/c2ccccc2)CC1 the results were HEK293 tox -20%, ClpP mod 2%, GLP1R inv ag inconclusive, GLP1R ag 5%, DRD3 agonist -4 and D3 antag -9.
`Cc1c(Cl)cccc1NC(=O)CSc1nc(=O)n(CCCN2CCOCC2)c2c1CCC2` gave HEK293 tox 2%, ClpP mod 20µM*, GLP1R inv ag 7%, GLP1R ag 0%, DRD3 agonist 0 and D3 antag 3.
For C[C@H](CO)N1C[C@H](C)[C@H](CN(C)C(=O)NC2CCCCC2)Oc2cc(-c3cccnc3)ccc2S1(=O)=O the results were HEK293 tox -15%, ClpP mod 0%, GLP1R inv ag 14%, GLP1R ag -3%, DRD3 agonist -4 and D3 antag -8.
Screening CCN(c1ccc(OC)cc1)S(=O)(=O)c1nnc(NC(=O)c2ccco2)s1 returned HEK293 tox -6%, ClpP mod -9%, GLP1R inv ag 4%, GLP1R ag -3%, DRD3 agonist -12 and D3 antag 0.
`COC(=O)CC1(C(=O)OC)Oc2ccc(Br)cc2C(=O)N1c1cc(Cl)c(Cl)cc1Cl` (stereo not given) gave HEK293 tox 2%, ClpP mod 1%, GLP1R inv ag 7.1µM*, GLP1R ag -5%, DRD3 agonist -3 and D3 antag -18.
`O=C(C1=COCCO1)N1CCN(C(c2ccccc2)c2ccccc2)CC1` gave HEK293 tox 44%, ClpP mod -4%, GLP1R inv ag 10µM*, GLP1R ag 3%, DRD3 agonist 2 and D3 antag -11.
O=C(c1ccccc1)N1CCCc2ccccc21 was read as HEK293 tox -13%, ClpP mod 2%, GLP1R inv ag -10%, GLP1R ag 0%, DRD3 agonist 2 and D3 antag 14.
O=c1cc(-c2ccccc2)[nH]n1-c1ccccc1 was read as HEK293 tox -36%, GLP1R inv ag inconclusive, GLP1R ag -2%, DRD3 agonist 11 and D3 antag -7.
CC(NC(=O)CN(C)Cc1nc2ccccc2c(=O)[nH]1)c1ccccc1 (stereo not given) was read as HEK293 tox -1%, ClpP mod 0%, GLP1R inv ag 22%, GLP1R ag -2%, DRD3 agonist 4 and D3 antag 23.
For O=C(CN1CCN(CC(=O)Nc2ccc(OCc3ccccc3)cc2)CC1)Nc1ccc(F)cc1 the results were HEK293 tox -18%, ClpP mod 2%, GLP1R inv ag 8.9µM*, GLP1R ag 8%, DRD3 agonist 22 and D3 antag 10.
`CCn1ccc2cc(S(=O)(=O)N3CCCN(C(=O)NCC(C)C)CC3)ccc21` gave HEK293 tox 6%, ClpP mod -4%, GLP1R inv ag -15%, GLP1R ag -2% and DRD3 agonist 2.
Screening Cc1oc2ccc(O)c(CN3CCN(Cc4ccccc4)CC3)c2c1C(=O)Nc1ccccc1 returned HEK293 tox 1%, ClpP mod -4%, GLP1R inv ag inconclusive and DRD3 agonist -23.
Screening CCOc1ccc(-c2nc(-c3ccc(OC)cc3)no2)cc1OCC returned HEK293 tox -2%, ClpP mod 32µM*, GLP1R inv ag 3%, GLP1R ag -5%, DRD3 agonist 2 and D3 antag 27.
O=c1c2c(-c3ccccc3)csc2ncn1/N=C/c1c2ccccc2cc2ccccc12 was read as HEK293 tox 72%, ClpP mod 3%, GLP1R inv ag 9%, GLP1R ag 0%, DRD3 agonist 14 and D3 antag 30.
COc1ccc(-c2coc3c2c(C)cc2oc(=O)c(CC(=O)O)c(C)c23)cc1 was read as HEK293 tox -1%, ClpP mod -10%, GLP1R inv ag inconclusive and DRD3 agonist -3.
`COc1ccc(C(O)(c2ccccc2OC)C(CN2CCOCC2)c2ccccc2)cc1` (stereo not given) gave HEK293 tox -1%, GLP1R inv ag 10µM*, GLP1R ag 1%, DRD3 agonist -1 and D3 antag -8.

Bioassay records (PubChem)
